Integrin act MD: activates integrin-mediated alleviation for muscular dystrophy; hit rate 0.064% among 350,000; Potency, µM (highest dose often 38.3 µM), inactives show at the highest dose activation, usual class: activators; alpha7betagal myoblasts, beta-gal FDG fluorescence, 48 h; AID 624291;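 further: potency means the concentration at half of the fitted maximal effect; 100% = response of the positive control SU9516; nearly all actives have a fitted effect of over 60% in size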
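Alpha7betagal+/- myoblasts (passage 13) were plated 16-24 hr, then exposed to compounds (1:260 dilution of DMSO stock) for 48 hours at 37C. After MPER lysis, β-galactosidase reporter activity was read as FDG fluorescence (ex 480/em 540) after 30 minutes.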
TCR act: activates T cell receptor signaling. 330,000 tested, under 10 active. primary human leukocytes, anti-CD3, IL-2 HTRF, 48 h. Potency, µM (top dose mostly 9.22 µM), for the others: at the top dose activation of IL-2 secretion, most hits filed as activators. AID 504894; further: % of control where 0% means no effect
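Human primary leukocytes + a-CD3 beads + cpd, 48 hr; IL-2 in supernatant by HTRF (ex 320nm / em 665nm). No co-stimulatory signal supplied.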
BCR signal inh: blocks chronic active B-cell receptor signaling; ABC-DLBCL IkBa-CBG/CBR reporter, luminescence ratio, 4 h; Potency, µM (top dose mostly 46.1 µM), for inactives: top-dose activity change, negative = inhibition, actives largely listed as inhibitors; hit rate 0.05% among 340,000; AID 493014; active means well fitted inhibition curve with a large enough effect in the signal ratio, with a control signal flat, not every such curve was filed as active; inconclusive means small, poorly fitted or top-dose-only effect, or effect the other way, or a change in a side signal; the % refers to the signal ratio;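 further: potency means the concentration at half of the fitted maximal effect; plate controls were basal doxycycline-induced cells for no effect and cells given 10 µM MG132 for full effect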
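TMD8 human ABC-DLBCL cells with doxycycline-inducible IκBα–green luciferase fusion and unfused red luciferase, in 0.5% FBS medium; compounds up to 46 uM, 4 h at 37C. Green/red luminescence ratio, filter-overlap corrected, fitted to concentration-response curves.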
Giardia killer: Giardia lamblia killing; hit rate 0.15% among 340,000; activity change, % at 7.66 µM, hits read low; AID 540267; Giardia lamblia trophozoite viability; in the data active means activity change below about -80%; inconclusive means between about -30% and that limit;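 further: parasites exposed to compound for two days anaerobically before the ATP read; on the % scale 0 is the no-effect control and ±100 the full control effect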
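Luminescence from cellular ATP indicates surviving trophozoites (100 cells/well) following 48 hrs anaerobic compound treatment at 37 deg C; signal develops 15-30 min at room temperature.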
* = called active by the depositor; ? = inconclusive; . = not tested or not shown; [ ] = remark or other dose. Rows were chosen to be rich in hits. Some 0.25% of all compounds tested hit in one or more screens of this group. Unless noted, the call rests on the fitted dose curve; in most records, active means well fitted curve in the direction sought with a large enough effect; inconclusive means small, poorly fitted or top-dose-only effect, or another doubt; inactive means no such curve, though single readings can be large; an effect the other way counts as inactive or inconclusive.

SMILES	Integrin act MD	TCR act	BCR signal inh	Giardia killer
Cn1c(=S)c2[nH]c(SCCN3CCCC3)nc2n(C)c1=O	-10%	12%	11µM*	-18
CCCC(CCC)C(=O)NC1CC(=O)N(c2ccc3c(c2)OCCO3)C1 (stereo not drawn)	.	.	-3%	.
O=C(Nc1ccccc1Sc1ccccc1)c1cnn2c1NC(=C1CC1)C=C2C(F)F	.	.	.	-7
Cc1ccc(OCC(=O)N/N=C\c2ccc(C)o2)c([N+](=O)[O-])c1	-41%	.	17%	8
COc1cc(C(=O)N=c2sccn2C)c([N+](=O)[O-])cc1OC	-33%	4%	7%	3
COC(=O)c1c(NC(=O)CCCOc2ccc(C)cc2)sc2c1C(C(=O)OC)CC2 (stereo not drawn)	.	.	.	16
O=C1NC(=O)C(c2ccccc2[N+](=O)[O-])=C1Nc1ccc(O)c(Cl)c1	.	10%	?	7
O=C(CN(C1CCCCC1)S(=O)(=O)c1ccccc1)NCC1CCCO1 (stereo not drawn)	23%	-1%	-4%	-5
CCN(CC(=O)NCc1cccs1)C(=O)c1ccc(C)o1	-10%	-1%	5%	15
CS(=O)(=O)N1CCCC(C(=O)c2cccc(Cl)c2)C1 (stereo not drawn)	0%	5%	?	-14
Cc1c(C(=O)O)cccc1-n1c(C)cc(/C=N/Nc2ccc([N+](=O)[O-])cn2)c1C	2.8µM*	-7%	8%	-14
CCCN(C(=O)c1ccc(S(=O)(=O)N2CCCC2)cc1)C1CCS(=O)(=O)C1 (stereo not drawn)	5µM*	-7%	-1%	12
O=C1C2C3C=CC(C4CC34)C2C(=O)N1/N=C/c1ccc(-c2ccc(F)cc2[N+](=O)[O-])o1 (stereo not drawn)	-32%	-3%	?	-4
Cc1cc(NC(=O)Nc2ccc(Cl)cc2)no1	35%	-8%	-4%	0
CCn1cnc2cc(NS(=O)(=O)c3ccc(C)cc3)ccc21	3%	5%	0%	7
CCCCS(=O)(=O)N1CCCC(C(=O)NCCc2ccccc2)C1 (stereo not drawn)	7.1µM*	-5%	1%	2
O=C(CNc1ccc2ccccc2c1)N/N=C/c1ccc([N+](=O)[O-])o1	-54%	2%[46.1 µM]	0%	-91*
O=[N+]([O-])c1nn(-c2ccc3c(c2)OCCO3)n(O)c1=NCc1ccccc1Cl	-3%	-2%	3%	?
CC(OC(=O)c1cc(-c2cccnc2)nc2ccccc12)C(=O)Nc1ccc2ccccc2c1 (stereo not drawn)	1.1µM*	-10%[46.1 µM]	15%	7
COc1ccc(CNc2nc(Cl)nc3nc[nH]c23)cc1	.	.	.	2
O=C(Nc1ccc(N2CCCCC2)cc1)c1ccccn1	-9%	0%	?	-102*
N#C/C(=C(/O)c1ccc([N+](=O)[O-])o1)c1nc2ccccc2[nH]1	-10%	-5%	?	-92*
CN(C)c1ccc(/C=C(\C#N)c2ccccn2)cc1	-12%	8%[46.1 µM]	?	-98*
COc1ccc(O)c(/C=N/NC(=O)c2cc(=O)[nH]c3ccccc23)c1	5.6µM*	-7%	-1%	5
O=C(N/N=C/c1ccc([N+](=O)[O-])o1)c1cn2ccc3ccccc3c2n1	-17%	1%	2%	-95*
SMILES	Integrin act MD	TCR act	BCR signal inh	Giardia killer
O=C(Nc1ccc(O)cc1)c1c(O)c2c([nH]c1=O)CCCC2	19%	-2%	-3%	-29
COc1ccc(Nc2cc3n(c(=O)n2)CCc2cc(OC)c(OC)cc2-3)c(C)c1	2%	1%	18µM*	-21
CCCCN(C)CCCNC(=O)c1cc(=O)[nH]c2ccc(S(=O)(=O)N3CCCCC3)cc12	.	.	3%	.
O=C(N/N=C/c1ccc([N+](=O)[O-])o1)C(O)c1ccccc1 (stereo not drawn)	-74%	4%	-7%	-84*
Cc1ccc(NC(=O)Nc2nnc(SCC(=O)N3CCC(C)CC3)s2)cc1	.	.	12%	.
CCc1ccc2nc3n[nH]c(N)c3cc2c1	6%	3%	13µM*	-9
CC1CCCN(c2ncnc3c2cnn3-c2ccc(F)cc2)C1 (stereo not drawn)	.	.	14%	.
Cc1cccc(Nc2ncnc3ccc(Br)cc23)c1	3%	.	?	17
O=C(NCCc1ccccc1)c1ccc2c(c1)OCCCO2	0%	8%	?	-89*
COc1ccc(-c2nn(-c3ccccc3)cc2C(=O)N/N=C/c2ccc([N+](=O)[O-])o2)cc1	-36%	5%	-2%	-86*
